HCV inh – inhibitors of hepatitis C virus infection; Huh7.5.1 HCVcc-Cre infection, luciferase reporter, 44 h; Potency, µM (series often up to 41.8 µM), inactives show top-dose activity change, negative = inhibition, actives largely listed as inhibitors; 3.4% of 340,000 active; AID 651820; active = well fitted inhibition curve with a large enough effect; inconclusive = small, poorly fitted or top-dose-only effect, or another doubt; inactive = no such curve, though single readings can be large or run the other way
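HCVcc-Cre virus at an moi near 0.5 was added right after compound to cells cultured 4 h from seeding (1,000 cells/well). Luciferase activity was determined 44 h later, 15 min after substrate addition at RT.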
VACV mCherry inh – vaccinia inhibition (mCherry reporter). Potency, µM (titrated, usually from 36.5 µM), inactives show at the highest dose activity change, negative = inhibition, most hits filed as inhibitors. 0.63% of 310,000 active. Vaccinia virus mCherry reporter infection, fluorescence; calls by dose curve; tested in A549 cells; also: nearly all actives have a fitted effect of over 35% in size
VACV Venus inh – inhibitors of vaccinia virus (Venus reporter); Vaccinia virus Venus reporter expression, fluorescence; 0.46% of 330,000 active; Potency, µM (series often up to 36.5 µM), for the others: at the highest dose activity change, negative = inhibition, most hits filed as inhibitors; calls by dose curve; tested in A549 cells; also: nearly all actives have a fitted effect of over 30% in size
Active calls of the source: *; i = inactive; ? = inconclusive; . = no result shown; [ ] = dose if it differs, or a comment. This is a sample that favours compounds with a hit; in the whole collection about 3.3% have one here. % is scaled to controls: 0 for no effect and ±100 for the full control effect; potency is read from the fitted curve at half-maximal effect.

SMILES	HCV inh	VACV mCherry inh	VACV Venus inh
CC(C)=CCC/C(C)=C/CNC(=O)C[C@H]1C[C@H](C(=O)N2CCOCC2)[C@@]2(C)c3[nH]c4cc(-c5ccco5)ccc4c3CCN2C1=O	?	?	11µM*
CCOC(=O)c1cnc2c(OC)cccc2c1N1CCN(c2ccccc2OC)CC1	?	?	-22%
CC(=O)c1c(O)cc(O)c(C(C)=O)c1O	3.5µM*	-14%	-5%
O=C(Nc1ccc2c(c1)CN(Cc1ccc(CO)o1)CC2)c1ccc(C(F)(F)F)cc1	11µM*	?	-18%
O=C(NC1CCCCC1)[C@@H]1CC=C[C@@H]2CCN(Cc3ccc(Cl)c(Cl)c3)C(=O)[C@@H]21	.	-9%	-5%
C[C@H](CO)N1C[C@H](C)[C@@H](CN(C)C(=O)Nc2ccccc2)Oc2c(NS(=O)(=O)c3cn(C)cn3)cccc2C1=O	23%	i	-21%
COc1cc(/C=C/c2cccc[n+]2C)ccc1OCC(=O)Nc1ccccc1C	6%	-14%	3%
NC(=O)c1c(NC(=O)C2CCCO2)sc2c1CCCCC2 (stereo not drawn)	10%	i	-3%
COc1cccc(NC(=O)c2ccccc2C(F)(F)F)c1	8%	-28%	1%
COCCNC(=O)C1CCC(CNS(=O)(=O)c2ccc3c(c2)CC(C)N3C(C)=O)CC1 (stereo not drawn)	.	-6%	-4%
Cc1nn2c(N3CCN(C4CCCC4)CC3)cc(C(C)(C)C)nc2c1-c1ccccc1	-13%	.	.
COc1ccc(CCNC(=O)C(=O)c2c[nH]c3ccccc23)cc1	.	-27%	-19%
Cc1nc(SCC(=O)NCC2CCCO2)c2c3c(sc2n1)CCCC3 (stereo not drawn)	-28%	i	-19%
O=[N+]([O-])c1cc(S(=O)(=O)N2CCCCCC2)ccc1F	?	?	14µM*
COc1cc(CNc2ccc3[nH]c(=O)[nH]c3c2)cc(Cl)c1OCc1ccccc1F	.	?	-8%
CC1(C)NC(=O)N(CCCC(=O)Nc2ccc(C(F)(F)F)cc2)C1=O	7%	.	.
O=C(Nc1ccc(Cl)c(S(=O)(=O)N2CCCCC2)c1)c1cnccn1	-8%	.	.
Nc1ccc(CCn2ccnc2)cc1	3%	-4%	1%
CCOc1cc(/C=N/NC(=O)C2CCCC2)ccc1OC(C)C	-6%	-12%	1%
Nc1cc(N)cc(N)c1	.	i	-15%
Cc1ccccc1N1CCN(c2ncnc3scc(-c4cccs4)c23)CC1	10µM*	.	.
COc1ccc(C(C)(O)c2nc(-c3csc4ccccc34)cs2)cc1 (stereo not drawn)	.	0%	-15%
COc1ccccc1C(=O)N(Cc1nc(-c2ccc(Cl)cc2)no1)C(C)C	11µM*	-12%	2%
CC(=O)c1ccc(Nc2cc(C)nc3nc(Cc4ccccc4)nn23)cc1	.	-2%	-4%
COc1ccc(C(=O)N2CCC(C(=O)Nc3ccccc3Cl)CC2)cc1	.	-7%	8%
SMILES	HCV inh	VACV mCherry inh	VACV Venus inh
CN(C)S(=O)(=O)c1cccc(NC(=O)c2cncc(Br)c2)c1	?	i	-15%
O=C(Nc1cccc(Cl)c1)C1CCCN(c2ncnc3c2nc2n3CCCCC2)C1 (stereo not drawn)	.	-17%	-15%
CCCCNc1c(-c2ccc(OC)c(SC3CCCCC3)c2)nc2cc(C)ccn12	4µM*	-49%	?
Cc1ccc(-c2nn(-c3ccccc3)cc2C(=O)N2CCN(c3ccccn3)CC2)cc1	11µM*	-17%	?
c1cncc(CNc2nc(-c3cccnc3)nc3ccccc23)c1	22µM*	i	-17%
O=C(O)CC(Cc1ccc(Cl)cc1)C(=O)Nc1cc(Cl)ccc1Cl (stereo not drawn)	24%	-13%	-3%
O=C(N/N=C/c1cc2c(cc1Br)OCO2)c1ccccn1	-8%	-6%	5%
COC(=O)C1=C(N)Oc2cc(C)n(Cc3ccco3)c(=O)c2C1c1cccc(Cl)c1 (stereo not drawn)	8.9µM*	.	?
CC(=O)Nc1ccc(N2CCCC(C)C2)c([N+](=O)[O-])c1 (stereo not drawn)	3.2µM*	?	-16%
COc1ccc(C2NC(=O)NC(C)=C2C(=O)OCc2ccc3c(c2)OCO3)cc1OC (stereo not drawn)	13%	.	.
Cc1sc2ccccc2[n+]1Cc1ccccc1	.	-3%	2%
O=C1N(Cc2cccc(Cl)c2)C[C@@H]2C[C@@H](c3cccn3-c3ccccn3)N3CCC[C@@]123	6.3µM*	-11%	-8%
COc1ccccc1/C=N/NC(=O)c1ccc(Br)cc1	-5%	?	-15%
Cc1ccc(C)c(Cn2nnc(C(=O)NCc3ccc(Cl)cc3Cl)c2N)c1	.	i	-6%
Cc1cc(N2CCN(C(c3ccccc3)c3ccccc3)CC2)n2ncnc2n1	1%	-15%	-2%
OC1CC2CCC(C1)N2CCCN1c2ccccc2Sc2ccc(Cl)cc21 (stereo not drawn)	?	?	11µM*
COc1ccccc1NC(=O)Cc1csc(NC(=O)c2ccccc2)n1	7.1µM*	.	.
CCOc1ccc(NC(=O)c2sc3nc4c(c(-c5ccc(OC)cc5)c3c2N)C(=O)CC(C)(C)C4)cc1	.	?	-26%
COc1cc2cnc(-c3ccccc3)c(-c3cc(OC)c(OC)c(OC)c3)c2cc1OC	13µM*	-15%	?
Cc1nc(Nc2ccccc2)sc1C(=O)c1ccccc1	-11%	-22%	-5%
COc1cc2c(cc1OC)C(c1cc(C)ccc1C)CC(=O)N2 (stereo not drawn)	6%	.	.
O=C(/C=C/c1cccc([N+](=O)[O-])c1)c1ccco1	18%	.	.
Cc1ccc(-n2ncc3c(SCc4cccnc4)ncnc32)c(C)c1	11µM*	-28%	-18%
Cc1cc(C(=O)Nc2ccccc2-c2nc(CNC(=O)c3ccc(F)cc3F)c(C)o2)c(C)o1	.	-5%	1%
COCCCNC(=O)C1CCN(C(=O)c2cc3sccc3n2Cc2ccc(F)cc2)CC1	?	-16%	-24%
SMILES	HCV inh	VACV mCherry inh	VACV Venus inh
CCNS(=O)(=O)c1ccc(CCC(=O)NCc2ccc3c(c2)OCO3)cc1	16%	-6%	-18%
CC(n1cc(C[C@H](N)C(=O)O)c2ccccc21)n1cc(C[C@H](N)C(=O)O)c2ccccc21	.	-14%	-12%
CC(C)C[C@H](NC(=O)c1nc[nH]c1C(=O)NCCCCCNC(=O)OC(C)(C)C)C(=O)OC(C)(C)C	-19%	i	?
Cc1cccc(C(=O)N2CCCC(c3nc(-c4ccc(F)cc4)no3)C2)c1 (stereo not drawn)	13µM*	-27%	-16%
COc1cc(NC(=O)COc2cccc(OC)c2)cc(OC)c1	-21%	21%	0%
O=C1CSc2ccc(C(=O)Nc3cccc(S(=O)(=O)Nc4ccc(Br)cc4)c3)cc2N1	10µM*	.	.
COCC(CN1CCN(C2=NS(=O)(=O)c3ccccc32)CC1)OC(=O)c1ccccc1 (stereo not drawn)	6%	i	-1%
O=C(Cn1cc(COc2ccc3ccc(=O)oc3c2)nn1)c1ccc(O)cc1	2.5µM*	5%	-3%
CC[C@@H](C)[C@H](NS(=O)(=O)c1cccc2ccccc12)C(=O)N[C@H](C=O)Cc1c[nH]c2ccccc12	.	-16%	-12%
COc1ccc(OCCN2CCN(C(=O)c3ccc(OC(F)F)c(OC)c3)CC2)cc1	?	-4%	-12%
Oc1c(Cl)cc(Cl)cc1/C=N/Nc1ncc(Br)cn1	2.2µM*	1.6µM*	?
COc1cccc(CNC(=O)C2CCN(S(=O)(=O)c3c(C)noc3/C=C/c3cccs3)CC2)c1	.	-14%	-21%
O=C(c1cccc([N+](=O)[O-])c1)n1nc(-c2ccccc2)nc1NCc1ccccc1	1%	-17%	-10%
NC(N)=NCCC[C@H](NC(=O)[C@@H](N)Cc1ccc(O)cc1)C(=O)O	.	-9%[3.33 µM]	-4%[3.33 µM]

Screening results deposited in PubChem BioAssay by National Center for Advancing Translational Sciences (NCATS).
